Several values for one entry are separate records, joined by “and”; a condition that tells them apart may be missing. Equal values may be shown once. Records with an inconclusive call do not appear. Activity calls are given as the source filed them. Unless noted, calls come from the whole dose curve; as a rule, active = well fitted curve in the direction sought with a large enough effect; inconclusive = small, poorly fitted or top-dose-only effect, or another doubt; inactive = no such curve, though single readings can be large; an effect the other way counts as inactive or inconclusive.
How the values were obtained:
[1] = Validation of Assay for Modulators of Lamin A Splicing (AID 1459; active = well fitted curve in the direction sought with a large enough effect in the signal ratio; the % refers to the signal ratio;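 note: cells exposed to compound for two days before reading; 0% is about no effect; ratio rise marks activators and ratio drop marks inhibitors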)
Procedure, shortened: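 Readout: ratio of GFP (500-530 nm) to RFP (575-640 nm) total object intensity by 488 nm laser-scanning cytometry after 48 hrs. Cells were HeLa S3 clones carrying lamin A-EGFP minigene plus DsRed2 viability reporter; vehicle 0.5% DMSO final.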

[2] = qHTS Assay for Lipid Storage Modulators (AID 1519; calls by dose curve; for activity change, negative = inhibition: % is set by controls: 0 for no effect and ±100 for the full control effect); conditions: Drosophila S3 cells, BODIPY lipid droplet/cell ratio, laser cytometry, cells loaded with oleic acid
Procedure, shortened: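 Cells seeded at 5,000 per well were treated with compounds over a concentration series and loaded with oleic acid (400 uM, as added). Lipid droplet fluorescence (488 nm excitation, 500-530 nm channel) was read by laser-scanning cytometry and normalized to 20 uM Triacsin C.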

[3] = molecular target: DNA repair nuclease/redox regulator APEX1 (Homo sapiens) (UniProt P27695); test: qHTS Validation Assay for Inhibitors of the Human Apurinic/apyrimidinic Endonuclease 1 (APE1) (AID 1705;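 note: TAMRA fluorescence gain over two minutes as APE1 cuts a quenched THF abasic duplex; % is set by controls: 0 for no effect and ±100 for the full control effect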)
Procedure, shortened: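 Read-out: TAMRA fluorescence (525 nm ex, 598 nm em) from cleavage of a quenched THF abasic-site duplex, 50 nM final; activity taken as intensity change between third and first of three reads 60 s apart.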

[4] = Counterscreen for APE1 Inhibitors: Fluorescent Dye Displacement Validation Assay (AID 1707);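 note: plate controls were ThO with dsDNA and no compound for no effect and ThO without dsDNA for full effect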
Procedure, shortened: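 Counterscreen flags promiscuous DNA binders: compounds displacing ThO from duplex DNA (abasic THF site, 50 nM) reduce 540 nm emission (480 nm excitation). ThO 250 nM final; Tris-HCl pH 7.5 with NaCl, MgCl2 and Tween-20.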

[5] = molecular target: Endonuclease 4 (Escherichia coli (strain K12)) (UniProt P0A6C1); test: Counterscreen for APE1 Inhibitors: qHTS Validation Assay for Inhibitors of Endonuclease IV (AID 1708); note: % is set by controls: 0 for no effect and ±100 for the full control effect
Procedure, shortened: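 The reaction buffer contained 50 mM Tris-HCl pH 7.5, 50 mM NaCl, 2 mM MgCl2, 1 mM DTT and 0.01% Tween-20. Incision of a 50 nM fluorophore/quencher THF substrate by 2 nM enzyme was measured kinetically.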

[6] = qHTS for differential inhibitors of proliferation of Plasmodium falciparum line 7G8 (AID 1815);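 note: parasite growth measured after three days of incubation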; note: potency is the fitted concentration of half-maximal effect;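 for activity change, negative = inhibition: plate controls were vehicle wells for no effect and reference inhibitor wells for full effect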
[7] = qHTS for differential inhibitors of proliferation of Plasmodium falciparum line GB4 (AID 1816); conditions: Potency: Plasmodium falciparum GB4 proliferation inhibition;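 note: parasite growth measured after 72 h incubation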; note: potency is the fitted concentration of half-maximal effect;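 for activity change, negative = inhibition: 0% = vehicle DMSO and -100% = reference inhibitor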
[8] = qHTS for differential inhibitors of proliferation of Plasmodium falciparum line 3D7 (AID 1876); note: potency is the fitted concentration of half-maximal effect
[9] = qHTS for differential inhibitors of proliferation of Plasmodium falciparum line D10 (AID 1877);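 note: parasites grown with compound for 72 h before DNA staining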; note: potency is the fitted concentration of half-maximal effect;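 for activity change, negative = inhibition: plate controls were vehicle wells for no effect and reference inhibitor wells for full effect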
[10] = qHTS for differential inhibitors of proliferation of Plasmodium falciparum line Dd2 (AID 1882); conditions: Potency: Plasmodium falciparum Dd2 proliferation inhibition; note: nearly all actives have a fitted effect of over 65% in size; note: potency is the fitted concentration of half-maximal effect;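 for activity change, negative = inhibition: compound exposure of 72 h on infected erythrocytes; plate controls were DMSO vehicle for no effect and 0.29 µM artemisinin for full effect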
Procedure, shortened: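 RBC culture, 0.3% parasitemia / 2.5% Hct final; cpd added by pin tool in DMSO; 72 h, 37 C, 5% CO2; lysis buffer + SYBR Green I, o/n RT dark; FI 485/535; norm. to artemisinin 0.29 uM and DMSO.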

[11] = qHTS for differential inhibitors of proliferation of Plasmodium falciparum line W2 (AID 1883); conditions: Potency: Plasmodium falciparum W2 proliferation inhibition;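 note: parasites grown with compound for 72 h before lysis and staining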; note: potency is the fitted concentration of half-maximal effect;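 for activity change, negative = inhibition: 0% = vehicle wells and -100% = control inhibitor wells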
[12] = qHTS for differential inhibitors of proliferation of Plasmodium falciparum line HB3 (AID 1886); conditions: Potency: Plasmodium falciparum HB3 proliferation inhibition;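 note: parasites grown with compound for 72 h before SYBR Green readout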; note: potency is the fitted concentration of half-maximal effect;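 for activity change, negative = inhibition: plate controls were vehicle for no effect and reference inhibitor for full effect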
[13] = qHTS Assay for Modulators of Human Peripheral Myelin Protein 22 (PMP22) Expression/Activity (AID 1967; active = well fitted curve in the direction sought with a large enough effect in the signal ratio; the % refers to the signal ratio;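 note: 0% = untreated cells and 100% end not stated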)
Procedure, shortened: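 Mouse MSC80 Schwann line, Pmp22 promoter–CBG68 reporter, EF-alpha–CBR internal control. 24h compound exposure, 37 °C/5% CO2, DMEM + 10% FBS. Readout: corrected green/red luminescence ratio, normalized to untreated cells; concentration-response curves fitted and classified.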

[14] = molecular target: ATP-dependent DNA helicase Q1 (Homo sapiens) (UniProt P46063); test: qHTS Validation Assay for Inhibitors of RecQ-Like Dna Helicase 1 (RECQ1) (AID 2353);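 note: plate controls were DMSO vehicle for no effect and enzyme-free control for full effect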
Procedure, shortened: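 RECQ1T1 50 nM; forked duplex (20 bp + 30-nt ss tails) 200 nM, ATP 2 mM final; pH 8.0, 2 mM MgCl2, 2.5 ug/ml poly(dI-dC); 15 min compound preincubation; discontinuous kinetic read over 2 h at RT.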

[15] = molecular target: RecQ-like DNA helicase BLM (Homo sapiens) (UniProt P54132); test: qHTS Validation Assay for Inhibitors of Bloom's syndrome helicase (BLM) (AID 2364); note: potency is the fitted concentration of half-maximal effect;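 for activity change, negative = inhibition: plate controls were DMSO vehicle for no effect and enzyme-free control for full effect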
Procedure, shortened: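 Forked 20-bp duplex substrate (200 nM, TAMRA/BHQ-2) plus 2 mM ATP added after 15 min compound preincubation with 50 nM enzyme, pH 8.0, poly(dI-dC) 2.5 ug/ml. Strand separation followed by fluorescence (525/598 nm) over 2 h, normalized to enzyme-free and DMSO controls.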

[16] = Cytometric Cell-Based qHTS for Inhibitors of the mTORC1 Signaling Pathway in MEF (Tsc2-/-, p53-/-) Cells (AID 2660);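 note: Tsc2 and p53 null MEFs carrying empty vector with compound for 24 h; percent of cells above a phospho-rpS6 to PI ratio cutoff in each well; plate controls were DMSO for no effect and rapamycin for full effect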
Procedure, shortened: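 Immunofluorescence qHTS of rpS6 Ser235/236 phosphorylation: MEFs (Tsc2-/-, p53-/-) treated 24 h, 37 C, in DMEM + 10% FBS. Alexa-488 signal normalized to PI count, referenced to rapamycin (7.5 nM) and DMSO; PI cell number recorded for viability.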

[17] = High Content Imaging Cell-Based qHTS for Inhibitors of the mTORC1 Signaling Pathway in MEF (Tsc2-/-, p53-/-) Cells (AID 2666); conditions: at 38.3 µM (top of the series);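 note: percent of cells scored positive for phospho-rpS6 Ser235/236 immunostaining by imaging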
Procedure, shortened: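 Tsc2-/-, p53-/- MEFs (empty-vector stable) grown in DMEM + 10% FBS were exposed to compounds for 24 hrs at 37 degree Celsius, fixed, and stained with Alexa-488 anti-phospho-rpS6 Ser235/236 plus Hoechst. Imaging gave the percentage of positive cells per well.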

[18] = High Content Imaging Cell-Based qHTS for Inhibitors of the mTORC1 Signaling Pathway in MEF Cells (AID 2667);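 note: Tsc2-/- p53-/- MEFs stably re-expressing wild-type Tsc2 exposed 24 h; plate controls were DMSO wells for no effect and rapamycin control wells for full effect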
Procedure, shortened: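 Tsc2-/-, p53-/- MEFs stably re-expressing WT Tsc2, grown in DMEM + 10% FBS, were treated with compounds for 24 hrs at 37 degree Celsius, fixed, and stained with Alexa-488 phospho-rpS6 Ser235/236 antibody plus Hoechst; results given as % positive cells.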

[19] = Cytometry Cell-Based qHTS for Inhibitors of the mTORC1 Signaling Pathway in MEF cells (AID 2668);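 note: Tsc2-/- p53-/- mouse embryonic fibroblasts stably re-expressing wild-type Tsc2; percent cells positive for phospho-rpS6 Ser235/236 relative to propidium iodide stain; plate controls were DMSO wells for no effect and 7.5 nM rapamycin control wells for full effect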
Procedure, shortened: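 Read-out: phospho-rpS6 Ser235/236 immunofluorescence normalized to propidium iodide intensity, scored as % active cells against a rapamycin (7.5 nM) threshold. Cells: Tsc2-/-, p53-/- MEFs stably expressing WT Tsc2, compound-treated 24 hrs at 37 degree Celsius.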

[20] = measured here: cell count channel max response
[21] = measured here: lipid channel max response

Sequence of ATP-dependent DNA helicase Q1 (Homo sapiens) (P46063 whole entry, looked up): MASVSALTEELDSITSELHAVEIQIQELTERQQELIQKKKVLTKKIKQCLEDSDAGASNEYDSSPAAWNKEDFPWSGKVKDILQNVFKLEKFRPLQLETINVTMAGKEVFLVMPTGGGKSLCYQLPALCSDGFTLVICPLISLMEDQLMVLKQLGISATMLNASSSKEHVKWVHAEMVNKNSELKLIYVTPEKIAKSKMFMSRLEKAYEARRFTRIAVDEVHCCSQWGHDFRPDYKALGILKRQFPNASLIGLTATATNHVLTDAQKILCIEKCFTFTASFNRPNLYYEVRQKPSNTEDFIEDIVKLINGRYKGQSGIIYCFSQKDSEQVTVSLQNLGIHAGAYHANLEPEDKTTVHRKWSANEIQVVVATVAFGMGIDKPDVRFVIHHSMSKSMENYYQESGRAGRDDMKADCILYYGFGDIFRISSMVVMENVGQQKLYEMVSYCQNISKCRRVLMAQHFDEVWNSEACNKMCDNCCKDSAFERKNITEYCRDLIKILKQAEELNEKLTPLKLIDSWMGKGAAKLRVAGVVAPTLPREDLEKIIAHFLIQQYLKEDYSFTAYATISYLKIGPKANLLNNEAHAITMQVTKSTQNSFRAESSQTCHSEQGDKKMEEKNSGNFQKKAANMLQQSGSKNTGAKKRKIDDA
Sequence of DNA repair nuclease/redox regulator APEX1 (Homo sapiens) (P27695 whole entry, looked up): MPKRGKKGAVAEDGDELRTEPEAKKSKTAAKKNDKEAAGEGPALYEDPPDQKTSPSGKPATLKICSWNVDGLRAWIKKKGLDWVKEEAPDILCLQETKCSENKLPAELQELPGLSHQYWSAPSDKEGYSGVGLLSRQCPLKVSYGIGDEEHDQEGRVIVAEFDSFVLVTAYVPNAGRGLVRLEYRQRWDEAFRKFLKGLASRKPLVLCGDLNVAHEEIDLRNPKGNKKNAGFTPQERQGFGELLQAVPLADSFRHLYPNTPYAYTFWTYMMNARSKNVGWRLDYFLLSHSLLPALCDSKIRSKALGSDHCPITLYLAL
Sequence of RecQ-like DNA helicase BLM (Homo sapiens) (P54132 whole entry, looked up): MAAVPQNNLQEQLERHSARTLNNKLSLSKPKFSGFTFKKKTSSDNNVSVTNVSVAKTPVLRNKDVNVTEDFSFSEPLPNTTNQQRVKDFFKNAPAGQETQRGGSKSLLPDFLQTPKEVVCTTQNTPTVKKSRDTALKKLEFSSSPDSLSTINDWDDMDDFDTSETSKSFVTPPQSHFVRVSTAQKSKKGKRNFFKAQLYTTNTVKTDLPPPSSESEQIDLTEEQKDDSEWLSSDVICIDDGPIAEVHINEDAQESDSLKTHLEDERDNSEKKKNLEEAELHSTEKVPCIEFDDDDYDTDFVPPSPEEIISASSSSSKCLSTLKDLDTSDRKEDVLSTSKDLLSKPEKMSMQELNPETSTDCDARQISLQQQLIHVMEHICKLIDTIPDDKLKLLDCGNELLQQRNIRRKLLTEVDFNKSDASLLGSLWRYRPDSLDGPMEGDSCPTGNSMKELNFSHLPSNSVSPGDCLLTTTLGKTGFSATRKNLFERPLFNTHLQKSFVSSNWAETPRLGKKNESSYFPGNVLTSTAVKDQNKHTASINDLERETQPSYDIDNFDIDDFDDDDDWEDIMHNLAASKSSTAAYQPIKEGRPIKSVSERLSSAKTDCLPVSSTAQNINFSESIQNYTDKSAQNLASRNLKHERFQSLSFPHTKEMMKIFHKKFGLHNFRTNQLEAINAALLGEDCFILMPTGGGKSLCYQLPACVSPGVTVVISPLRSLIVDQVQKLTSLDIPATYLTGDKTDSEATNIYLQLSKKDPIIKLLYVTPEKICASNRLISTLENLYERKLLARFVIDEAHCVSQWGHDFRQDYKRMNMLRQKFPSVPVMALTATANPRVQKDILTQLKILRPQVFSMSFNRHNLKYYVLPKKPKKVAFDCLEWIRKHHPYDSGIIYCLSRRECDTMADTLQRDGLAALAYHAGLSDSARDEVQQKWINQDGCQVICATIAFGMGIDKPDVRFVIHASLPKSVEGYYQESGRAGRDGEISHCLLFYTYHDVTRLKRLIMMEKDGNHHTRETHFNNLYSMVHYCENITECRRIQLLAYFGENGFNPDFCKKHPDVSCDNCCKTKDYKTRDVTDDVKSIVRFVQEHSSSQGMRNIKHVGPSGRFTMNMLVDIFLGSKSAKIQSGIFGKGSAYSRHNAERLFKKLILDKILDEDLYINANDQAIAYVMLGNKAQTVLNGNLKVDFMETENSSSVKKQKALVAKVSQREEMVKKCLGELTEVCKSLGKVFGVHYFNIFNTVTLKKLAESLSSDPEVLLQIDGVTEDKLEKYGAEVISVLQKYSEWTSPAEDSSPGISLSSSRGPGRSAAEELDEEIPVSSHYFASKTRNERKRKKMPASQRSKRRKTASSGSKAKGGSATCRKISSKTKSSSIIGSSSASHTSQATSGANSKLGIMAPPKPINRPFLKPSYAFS

Nc1ccc(S(=O)(=O)Nc2ccnn2-c2ccccc2)cc1
-3.23% and 26.2%: max response [2, 21]
-3.22% and 11.1%: max response [2, 20]
inactive: outcome [1] | activity change, negative = inhibition ([2]; at 25.7 µM (top of the series)) -1.01% | activity change, negative = inhibition ([2]; at 57.5 µM (top of the series)) 14.1% | outcome [3] | outcome [4] | outcome [5] | Potency [6] | Potency [7] | Potency [8] | Potency [9] | Potency [10] | Potency [11] | Potency [12] | outcome [13] | outcome [14] | Potency [15] | outcome [16] | outcome [17] | outcome [18] | outcome [19]

NC(=O)c1cnccn1
inactive: activity change, negative = inhibition ([2]; at 57.5 µM (top of the series)) 8.38% | outcome [3] | outcome [4] | outcome [5] | Potency [6] | Potency [7] | Potency [8] | Potency [9] | Potency [10] | Potency [11] | Potency [12] | outcome [14] | Potency [15] | outcome [16] | outcome [17] | outcome [18] | outcome [19]
23.4%: max response [2, 21]
10.7%: max response [2, 20]

Cc1ccccc1C(OCCN(C)C)c1ccccc1 (stereo not given)
-33.7%: max response [2, 21]
active: Potency [6] 3.98 µM | Potency [11] 0.708 µM
inactive: activity change, negative = inhibition ([2]; at 57.5 µM (top of the series)) -0.936% | outcome [3] | outcome [4] | outcome [5] | Potency [9] | outcome [14] | outcome [16] | outcome [17] | outcome [18] | outcome [19]
-31.3%: max response [2, 20]

OC(CCN1CCCCC1)(c1ccccc1)C1CC2C=CC1C2 (stereo not given)
inactive: outcome [16] | outcome [17] | outcome [18] | outcome [19]

Nc1nc2c(ncn2COCCO)c(=O)[nH]1
inactive: outcome [3] | outcome [4] | outcome [5] | Potency [6] | Potency [7] | Potency [8] | Potency [9] | Potency [10] | Potency [12] | outcome [14] | outcome [16] | outcome [17] | outcome [18] | outcome [19]

O=C(Nc1nc2ccccc2n1CCN1CCOCC1)c1cccc([N+](=O)[O-])c1
inactive: outcome [16] | outcome [17]

O=c1n(CCCN2CCN(c3cccc(Cl)c3)CC2)nc2ccccn12
inactive: activity change, negative = inhibition ([2]; at 57.5 µM (top of the series)) 10.8% and -2.4% | outcome [3] | outcome [4] | outcome [5] | Potency [8] | Potency [9] | Potency [10] | Potency [12] | outcome [14] | Potency [15] | outcome [16] | outcome [17] | outcome [18] | outcome [19]
37% and -15.6%: max response [2, 21]
20.6% and -14.9%: max response [2, 20]

CC(C)C[C@H](NC(=O)[C@@H](O)[C@H](N)Cc1ccccc1)C(=O)O
-1.56%: max response [2, 20]
active: Potency [6] 2.51 µM | Potency [7] 2.51 µM | Potency [8] 0.631 µM | Potency [9] 2.82 µM | Potency [10] 2.24 µM | Potency [11] 1 µM | Potency [12] 3.55 µM
-0.689%: max response [2, 21]
inactive: activity change, negative = inhibition ([2]; at 57.5 µM (top of the series)) -0.597% | outcome [4] | outcome [5] | outcome [14] | Potency [15] | outcome [16] | outcome [17] | outcome [18] | outcome [19]

Nc1ncnc2nc(-c3ccc(N4CCOCC4)nc3)cc(-c3cccc(Br)c3)c12
inactive: outcome [16] | outcome [17] | outcome [18] | outcome [19]

OC(CN1CCC(Cc2ccc(F)cc2)CC1)c1ccc(Cl)cc1 (stereo not given)
active: Potency [6] 0.501 µM | Potency [7] 0.355 µM | Potency [8] 1.26 µM | Potency [9] 2.51 µM | Potency [10] 1.26 µM | Potency [11] 0.282 µM | Potency [12] 1.41 µM
inactive: outcome [3] | outcome [4] | outcome [5] | outcome [14] | outcome [16] | outcome [17] | outcome [18]

Cc1cccc(-c2[nH]c(C(C)(C)C)nc2-c2ccc3nccnc3c2)n1
inactive: outcome [16] | outcome [17] | outcome [18]

Cc1cn[nH]c1
inactive: outcome [4] | outcome [5] | Potency [6] | Potency [7] | Potency [8] | Potency [9] | Potency [10] | Potency [11] | Potency [12] | outcome [14] | Potency [15] | outcome [16] | outcome [17] | outcome [18] | outcome [19]

c1ccc([C@H]2CN3CCSC3=N2)cc1
21.4%: max response [2, 20]
inactive: activity change, negative = inhibition ([2]; at 57.5 µM (top of the series)) 0.161% | outcome [3] | outcome [4] | outcome [5] | Potency [6] | Potency [8] | Potency [9] | Potency [10] | Potency [12] | outcome [14] | outcome [16] | outcome [17] | outcome [18] | outcome [19]
20.7%: max response [2, 21]

C1COC(NC(C2CC2)C2CC2)=N1
active: Potency [6] 7.94 µM | Potency [11] 14.1 µM | Potency [12] 10 µM
3.69%: max response [2, 20]
inactive: activity change, negative = inhibition ([2]; at 25.7 µM (top of the series)) -4.99% | outcome [3] | outcome [4] | outcome [5] | outcome [14] | Potency [15] | outcome [16] | outcome [17] | outcome [18] | outcome [19]
-12.8%: max response [2, 21]

Oc1ccc(C2CNCCc3c2cc(O)c(O)c3Cl)cc1 (stereo not given)
inactive: outcome [3] | outcome [4] | outcome [5] | Potency [10] | outcome [16] | outcome [17] | outcome [18] | outcome [19]
active: Potency [7] 10 µM | Potency [8] 10 µM | Potency [9] 11.2 µM | Potency [11] 10 µM | Potency [12] 11.2 µM | Potency [15] 35.5 µM

— PubChem BioAssay (NCATS)
